# From PubChem BioAssay
# In the library only some 2.4% were active in any assay of this set; here they are far more common.
# HTR2A ag: agonists of mouse serotonin 5-HT2A receptor (HTR2A); activation, % at 7.6 µM; P35363; CHO-K1 mHTR2A beta-arrestin complementation, luminescence; percent of 30 µM serotonin response; 360,000 tested, 0.66% active; AID 624169;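 active = activation above a run cutoff, the mean activation of all tested compounds plus 3 SD, cut at about 14% in these data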;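 note: 0% = plate median of compound wells and 100% = 30 µM serotonin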
# TMEM16A inh: inhibitors of mouse TMEM16A calcium-activated chloride channel; normalized B-score (activity score, 25-100; higher = stronger inhibition) at 10 µM; HEK293 TMEM16A/YFP iodide influx fluorescence, ionomycin; Q8BHY3; AID 588511; 310,000 tested, 1.2% active;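 active = ratio plate-corrected score three or more library SD toward inhibition, starting fluorescence score within five deviations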;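 note: score derived from kinetic fluorescence span divided by baseline fluorescence per well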
# TLR4-MyD88 BLA: inhibitors of human TLR4-MyD88 binding; inhibition, % at 8.4 µM; 200,000 tested, 0.18% active; HeLa CL3-4 TLR4/MyD88 BLA complementation, FRET ratio; in the data active = inhibition above about 25%;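 note: 0% = vehicle and 100% = reference inhibitor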
# NOD2-RIPK2 inh: NOD2-RIPK2 protein interaction inhibition | O43353 | 360,000 tested, 0.38% active | inhibition, % at 4.98 µM | AID 624267 | CHO BLA complementation NOD2-RIPK2, CCF4 ratio; in the data active = inhibition above about 21%;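 note: 0% = vehicle only and 100% = reference blocker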
# TMEM16A act: activators or potentiators of mouse TMEM16A chloride channel; Q8BHY3; HEK293 TMEM16A/YFP-H148Q/I152L, iodide quench fluorescence; active compounds read low; B-score at 10 µM; 340,000 tested, 0.3% active;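 active = fluorescence-ratio B-score plate-corrected deviation score at least 3 library SD below zero, with starting fluorescence score within 5 deviations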;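 note: channel opened by trigger with iodide after compound preincubation; score built on the fluorescence ratio of max minus min over baseline; more negative score means more quench and so TMEM16A activation or potentiation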
# TLR9-MyD88 inh: blocks human TLR9 binding to MyD88; inhibition, % at 4.98 µM; Q9NR96+Q99836; CHO BLA complementation TLR9-MyD88, CCF4 FRET ratio; 340,000 tested, 0.21% active;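 active = inhibition above the mean over all tested compounds plus 3 SD, cut at about 21% in these data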;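 note: 0% = DMSO only wells and 100% = clavulanate BLA inhibitor control wells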
# MOR ag counter: activates human mu opioid receptor in HTR2A counterscreen. shares compounds with HTR2A ag. U2OS OPRM1 beta-arrestin PathHunter, luminescence; DMSO 0%, DAMGO 9.3 µM 100%. activation, % at 9.3 µM. 2,300 tested, 5.3% active. AID 624380;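 active = mean activation above the mean of DMSO-only wells plus 3 SD, cut at about 0.5% in these data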
# m5-HT2A ag conf: confirmation of mouse HTR2A serotonin receptor agonists; shares compounds with HTR2A ag; CHO-K1 PathHunter beta-arrestin recruitment, luminescence; DMSO 0%, 30 µM serotonin 100%; activation, % at 7.6 µM; 2,300 tested, 19% active; AID 624381;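 active = mean activation across triplicates above the hit threshold derived in the original primary screen, cut at about 15% in these data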
# * marks the source's active call; other numbers are inactive results; i = inactive; x = not tested or not shown.
SMILES,HTR2A ag,TMEM16A inh,TLR4-MyD88 BLA,NOD2-RIPK2 inh,TMEM16A act,TLR9-MyD88 inh,MOR ag counter,m5-HT2A ag conf
Clc1cccc(Cl)c1COc1ccccc1CNn1cnnc1,-1,i,6,-4,i,-17,x,x
Cc1ccc(O)c(C=Nc2cc(C)ccc2O)c1,-1,i,-1,1,i,-7,x,x
Cc1ccccc1-c1noc(CCC(=O)NCCc2ccccc2)n1,3,i,x,-7,i,10,x,x
CCCCN(C(=O)c1cccc2c(=O)c(C)c(-c3ccccc3)oc12)c1ccccc1,38*,x,-14,2,i,3,0,10
COc1ccccc1-c1c(-c2ccc(OCC(=O)NN)cc2O)n[nH]c1C(F)(F)F,7,i,-10,-16,i,0,x,x
O=c1c2ccccc2c2ccccc2c(=O)n1Nc1ccccc1,20*,x,x,-4,x,-1,0,-2
C=CCn1c(SCC(=O)NCC2CCCO2)nc2sc(CC)cc2c1=O (configuration not stated),17*,x,x,-2,i,-4,0,2
COC(CNC(=O)c1ccc2c(c1)nc(C)n2-c1ccc(F)c(F)c1)OC,15*,i,18,9,i,-1,-1,-3
COc1cc(-c2cc(NC(C)=O)c3ncc(-c4ccc(C(C)=O)cc4)n3c2)cc(OC)c1OC,6,x,x,-11,x,x,x,x
O=C(NNC(=O)c1ccco1)c1cccc(Br)c1,15*,i,x,-2,i,-18,0,0
Cc1ccc(CNC(=O)CCC(=O)N2CC(C)Oc3ccccc32)cc1 (configuration not stated),1,i,x,-1,i,-1,x,x
COCCN(C(=O)COC(=O)C1CCCCC1)c1c(N)n(Cc2ccccc2)c(=O)[nH]c1=O,16*,x,x,0,x,-2,-1,-4
c1ccc(CN2CCN(c3ncccn3)CC2)cc1,35*,i,x,-1,i,-9,0,98*
CCCCC(=O)Nc1ccc(Cl)cc1F,17*,x,x,-6,x,-28,0,2
CCC(=O)NNC(=S)NC(=O)c1ccc(C)cc1,5,i,7,-11,i,6,x,x
COCCn1c(SCc2ccc(C(=O)OC)o2)nc2ccccc2c1=O,-1,i,10,-15,i,6,x,x
CCOC(=O)C1(CCOc2ccccc2)CCN(Cc2cc(OC)c(O)c(OC)c2)CC1,-2,i,x,6,i,-8,x,x
CCOc1ccc(OCC(=O)N2CCC3(CC2)CC(=O)c2ccccc2O3)cc1,19*,i,x,-4,i,-25,0,2
Cc1cc(C)cc(CC(=O)N2CCC2(C)C(=O)NS(=O)(=O)c2ccc(C#N)cc2)c1 (configuration not stated),16*,x,x,-2,x,x,-1,-3
O=C(/C=C/c1ccccc1)N(c1ccccn1)C1CCCCC1,2,i,3,-1,i,8,x,x
O=C(Nc1cccc(C(=O)O)c1)/C(=C\c1ccccc1)NC(=O)c1ccccc1,18*,i,-10,6,i,15,-1,-3
COc1ccc(-c2nnc3sc(CN4C(=O)c5ccccc5C4=O)nn23)cc1,1,i,x,-1,i,-3,x,x
COc1ccc(-n2cnnc2SCC(=O)NCc2cccs2)cc1,4,i,1,1,i,7,x,x
Cc1cc2c(cc1S(=O)(=O)Nc1cccc(C)c1C)OCC(=O)N2,-2,i,x,5,i,3,x,x
O=C(COc1ccc2ccccc2c1)NCC(=O)N/N=C/c1ccco1,14,i,0,-7,i,-7,x,x
SMILES,HTR2A ag,TMEM16A inh,TLR4-MyD88 BLA,NOD2-RIPK2 inh,TMEM16A act,TLR9-MyD88 inh,MOR ag counter,m5-HT2A ag conf
C[C@@H]1COc2cc(N3CCSCC3)ccc2S(=O)(=O)N1,1,x,x,-2,x,x,x,x
CCOc1ccc(NC(=S)NCc2ccc3c(c2)OCO3)cc1,15*,i,x,-4,i,1,-1,1
O=C(COC(=O)/C=C/c1cccc(C(F)(F)F)c1)NC(=O)NCc1ccccc1,4,x,x,5,i,0,x,x
CCOc1ccccc1C1CC(=O)NC2=C1C(=O)CC(C)(C)C2 (configuration not stated),4,i,8,-15,i,-8,x,x
Cc1ccc2c(c1)N(CC(=O)Nc1nccs1)C(=O)CO2,-5,x,x,0,i,-5,x,x
CCN1CCN(C(=O)c2c(-c3ccccc3)noc2C)CC1,17*,i,x,-4,i,2,0,1
CCOC(=O)C1(CC2CC2)CCN(Cc2cc(Cl)c(O)c(OC)c2)CC1,20*,i,0,-4,i,5,0,-4
O=C(/C=C/c1ccccc1Cl)N(c1ccccn1)C1CCCCC1,16*,i,0,-8,i,-5,0,40*
Nc1ccccc1C(=O)NCc1ccco1,2,i,x,-10,i,-2,x,x
COC(=O)Cn1cnc2sc3c(c2c1=O)CCCC3,-2,i,8,-7,i,9,x,x
CC(C)(C)c1cc(C(=O)NN)n(Cc2ccc(F)cc2)n1,-8,i,x,0,i,1,x,x
CCOC(=O)C1CCCN(C(=O)c2ccc3c(c2)N(C)C(=O)/C(=C/c2ccccc2Cl)S3)C1 (configuration not stated),7,i,x,5,i,9,x,x
Cc1nc2c(-c3ccc(Cl)cc3)c(C)[nH]n2c(=O)c1Cc1ccccc1,5,i,-8,-6,i,8,x,x
COc1ccc(-c2cc(C(=O)Nc3cccc(S(=O)(=O)NCc4ccco4)c3)c3ccccc3n2)cc1OC,7,i,4,-4,i,10,x,x
C=CCNC(=O)O/N=C/c1csc([N+](=O)[O-])c1,17*,i,x,-6,i,x,0,-2
